Screening data as filed in PubChem BioAssay.
Compounds with a hit are over-represented: about 11% of the library has one in this group of screens.
hNpr1 antagonist: Natriuretic polypeptide receptor (hNpr1) antagonism - Primary qHTS; HEK293 hNpr1 GloSensor cGMP, ANP-stimulated luminescence; Potency, µM (highest dose often 46.3 µM), most hits filed as inhibitors; AID 1347048, 2019; 76,000 tested, 1.6% active; Atrial natriuretic peptide receptor 1 (Homo sapiens), P16066; calls by dose curve; further: nearly all actives have a fitted effect of over 60% in size
Target sequence (P16066 whole entry, looked up): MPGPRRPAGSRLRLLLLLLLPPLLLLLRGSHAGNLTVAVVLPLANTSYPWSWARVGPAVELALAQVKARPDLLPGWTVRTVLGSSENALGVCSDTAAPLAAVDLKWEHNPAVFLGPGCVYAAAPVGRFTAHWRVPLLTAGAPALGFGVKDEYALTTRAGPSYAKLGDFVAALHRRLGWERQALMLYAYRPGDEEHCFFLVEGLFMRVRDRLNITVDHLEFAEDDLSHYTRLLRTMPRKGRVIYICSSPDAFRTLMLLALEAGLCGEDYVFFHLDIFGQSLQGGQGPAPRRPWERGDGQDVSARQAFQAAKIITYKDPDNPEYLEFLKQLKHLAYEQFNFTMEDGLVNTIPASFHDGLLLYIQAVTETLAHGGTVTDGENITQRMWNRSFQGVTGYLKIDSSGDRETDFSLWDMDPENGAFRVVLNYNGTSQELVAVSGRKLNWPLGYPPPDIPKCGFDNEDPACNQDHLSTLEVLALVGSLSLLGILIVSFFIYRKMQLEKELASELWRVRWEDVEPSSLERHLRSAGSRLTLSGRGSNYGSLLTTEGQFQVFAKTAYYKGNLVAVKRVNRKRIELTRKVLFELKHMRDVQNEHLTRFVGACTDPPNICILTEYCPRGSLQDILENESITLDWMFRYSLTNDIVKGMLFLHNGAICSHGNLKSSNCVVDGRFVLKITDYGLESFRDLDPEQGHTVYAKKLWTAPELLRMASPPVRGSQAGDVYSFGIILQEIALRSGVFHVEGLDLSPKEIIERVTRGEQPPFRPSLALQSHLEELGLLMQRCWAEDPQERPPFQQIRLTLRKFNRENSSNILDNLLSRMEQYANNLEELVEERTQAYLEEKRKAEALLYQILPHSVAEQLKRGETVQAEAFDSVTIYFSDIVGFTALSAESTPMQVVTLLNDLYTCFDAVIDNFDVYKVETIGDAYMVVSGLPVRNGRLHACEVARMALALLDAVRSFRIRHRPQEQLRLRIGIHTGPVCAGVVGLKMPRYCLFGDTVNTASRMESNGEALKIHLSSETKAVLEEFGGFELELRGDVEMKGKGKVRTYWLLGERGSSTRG
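Compound pre-incubated 30 min at room temperature on GloSensor-loaded HEK293 cells stably carrying hNpr1 and the pGS-40F cGMP biosensor. Stimulation uses hNppA at 0.1 nM final; luminescence is taken at baseline and 20 min post-agonist.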
HEK cytotox: Cytotoxic Profiling in HEK 293 Cell Line of Diverse Libraries Using Quantitative High-Throughput Screening. Potency, µM (highest dose often 115 µM), actives largely listed as inhibitors. HEK 293 viability, ATP luminescence (CellTiter-Glo), 48-72 h. 94,000 tested, 6.6% active; further: nearly all actives have a fitted effect of over 60% in size
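Luminescence from cellular ATP, measured with CellTiter-Glo, indicates HEK 293 viability. Cells plated at 250 cells/well are treated with compound for 48 or 72 hr at 37 degree Celsius before reagent addition.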
3T3 cytotox: Cytotoxic Profiling in NIH 3T3 Cell Line of Diverse Libraries Using Quantitative High-Throughput Screening; Potency, µM (series often up to 96.7 µM), usual class: inhibitors; NIH 3T3 viability, CellTiter-Glo ATP luminescence, 48-72 h; 94,000 tested, 4.3% active; further: nearly all actives have a fitted effect of over 55% in size
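Cells were seeded at 400 per well, treated with pin-transferred compound, and kept 48 or 72 hr at 37 °C before CellTiter-Glo addition and luminescence imaging of cellular ATP.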
Luciferase inh: Firefly luciferase inhibition profiling of diverse chemical library using quantitative high-throughput screening. 76,000 tested, 2.5% active. Luciferin 4-monooxygenase (Photinus pyralis), P08659. Potency, µM (doses to about 115 µM), hits mostly inhibitors. purified P. pyralis luciferase, luminescence, biochemical; further: nearly all actives have a fitted effect of over 65% in size
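Luminescence read by CCD imager after adding enzyme (10nM final) to wells holding compound, titrated in qHTS. Substrates 10uM each D-luciferin and ATP; buffer 50mM Tris acetate pH 7.5, 10mM Mg acetate, Tween-20, BSA.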
A number is an active result; - = inactive; ? = inconclusive; . = no result shown. Unless noted, the call rests on the fitted dose curve; in most records, active means well fitted curve in the direction sought with a large enough effect; inconclusive means small, poorly fitted or top-dose-only effect, or another doubt; inactive means no such curve, though single readings can be large; an effect the other way counts as inactive or inconclusive.

SMILES	hNpr1 antagonist	HEK cytotox	3T3 cytotox	Luciferase inh
Cc1nc(CN2C[C@H](C(=O)NCCOc3ccccc3)C[C@@H]2c2ccc(F)cc2)cs1	-	89µM	56µM	-
CN1CCN(c2ccc3ncc(Nc4cccc(C(F)(F)F)c4)n3n2)CC1	-	100µM	?	-
O=c1c2nc(-c3ccccc3)ccc2ncn1Cc1ccccn1	-	-	79µM	-
Cc1ccccc1-c1cnc2n[nH]c(-c3ccc4c(c3)OCO4)c2n1	-	45µM	25µM	-
COc1ccc(CNC(=O)[C@@H]2Cc3cn(Cc4cccnc4)c4cccc(c34)[C@H](CC(C)C)N2)cc1	-	35µM	?	-
COc1ccc(NC(=O)C2(C)CN(C)Cc3ccc(NCc4ccccc4)nc32)cn1 (centres undefined)	-	79.4µM	79.4µM	-
Cc1sc2ccn(CC(C)C)c(=O)c2c1C(=O)N1CCCCC1	-	28µM	-	-
O=C(COc1ccc(Cl)cc1)N1CCC(c2n[nH]c(=O)n2Cc2ccc(F)cc2)CC1	-	?	3.2µM	-
CC1CCCN(C(=O)c2cc(-c3ccccc3C(F)(F)F)nc3c2cnn3C)C1 (centres undefined)	.	?	-	.
COc1ccc(C(=O)N2CCn3c(nnc3C3CC3)C2)cc1	-	-	-	-
Cc1nc(CN2Cc3nc(N(C)c4ccccc4)ccc3OCC2=O)cs1	?	?	?	-
CCCc1cc(N2CCC(NCCOC(C)C)CC2)nc(C)n1	-	-	-	-
COc1ccc(-c2cc(N3CCC(NC(=O)c4ccc5cc[nH]c5c4)CC3)n[nH]2)cc1	-	?	40µM	-
Cc1cccc(NC(=O)N2CCC3(CC2)C(=O)N(c2cccc(F)c2)C3c2ccccc2)c1 (centres undefined)	.	-	-	.
O=C(c1nc2cccnc2n(Cc2ccccc2)c1=O)N1CCN([S+](=O)([O-])c2cccs2)CC1	.	?	-	.
CC(C)(C)C(=O)N1CCC(C(=O)N2CCC(N3Cc4ccccc4C3=O)CC2)CC1	.	-	-	.
Cc1ccccc1Cc1c(C)nc2c(C(=O)NCCc3noc(-c4cccnc4)n3)cnn2c1C	.	89.1µM	?	.
Cn1ncc2c(C(=O)N3CCC(Cc4ccccc4)CC3)cc(-c3ccccc3C(F)(F)F)nc21	.	40µM	28µM	.
CCC(=O)N1Cc2ccccc2CC2(CCN(Cc3ccccn3)CC2)C1	.	-	-	.
c1ccc(CN2CCC[C@H]2c2nc(-c3ccc(N4CCOCC4)nc3)no2)cc1	-	89µM	-	-
Cc1cc2nc(CO[C@H]3CN(Cc4ccc(S(C)(=O)=O)cc4)C[C@H]3F)[nH]c2cc1C	-	?	-	56µM
O=C(c1cccc(Cl)c1)N1CCN(c2cc(-c3ccc(Cl)cc3)[nH]n2)CC1	?	45µM	35µM	-
O=C(c1ccoc1)N1CCCn2cc(-c3ccccc3)nc21	-	?	-	?
O=C(COc1ccc(Cl)cc1Cl)N1CCCCC1c1ccccn1 (centres undefined)	?	45µM	?	?
c1ccc(-c2nc3c(c(NCC4OCCc5ccccc54)n2)CCNCC3)nc1 (centres undefined)	-	?	79µM	-
SMILES	hNpr1 antagonist	HEK cytotox	3T3 cytotox	Luciferase inh
COc1ccc2nc([C@H]3CCN(C(C)C)C3)[nH]c2c1	?	-	-	22.4µM
Cc1cc2cc(-c3c(C)noc3C)nc(NC3CCN(C)CC3)c2o1	-	100µM	35.5µM	-
O=C1NCCCCCCN(S(=O)(=O)c2cccnc2)[C@H]2C[C@H](c3nc(-c4cccnc4)no3)C[C@@H]12	-	?	-	-
CN1CCN(c2ccc(-c3cc4c(ccn4C)c(C(=O)NCc4cccnc4)n3)cc2)CC1	-	28.2µM	?	?
CCN(CC1CCN(CCc2ccccc2C)CC1)C(=O)C1C=CCN1 (centres undefined)	-	-	?	-
O=c1c2nc(N3CCC(c4ccccc4)CC3)ccc2ncn1Cc1ccccn1	-	?	-	63µM
CC(C)CC(=O)Nc1ccc2c(c1)CCC(=O)N2CC(C)C	-	?	-	-
Cc1ccc(CCNC(=O)C2CCN(C(=O)c3nnn4c3COC(c3ccc(C)cc3)C4)CC2)cc1 (centres undefined)	-	-	-	8.9µM
CC1=C(C(=O)Nc2ccccc2)C(c2cccc(C)c2)N2C(CC(=O)NCC(C)C)=CSC2=N1 (centres undefined)	-	?	?	-
O=C(c1ccc(F)cc1)N1CCn2c(nn(-c3ccc([N+](=O)[O-])cc3)c2=O)C1	-	-	-	-
CSc1ccc(-c2cccc(CN3CCC(NC(=O)NC4CCCC4)CC3)c2)cc1	.	-	-	.
COc1ccc(-c2nc(-c3ccccc3)nc3c2CN(C(=O)c2ccc(C(F)(F)F)cc2)CC3)cc1	-	?	-	-
CN1C(=O)CCCCC1C(=O)NCc1ccc(F)cc1 (centres undefined)	-	-	-	-
O=C(NC1CCCCC1)c1nc2sccn2c1-c1ccc(C(F)(F)F)cc1	.	?	39.8µM	.
CCOc1cc2c(cn1)NCCN(Cc1ccc3[nH]ccc3c1)C2	-	?	-	-
CCOc1cc2c(cn1)NCCN(Cc1ccccc1OC)C2	-	?	?	-
COc1ccccc1CNC(=O)C1CN(C2CCCCC2)C(=O)N1 (centres undefined)	.	-	-	.
COc1ccccc1NC(=O)c1cc2c(n1C)CCN(Cc1ccc(F)cc1)C2	-	31.6µM	?	15.8µM
O=C1Nc2ccccc2C12CCN(Cc1cccc3ccccc13)C2 (centres undefined)	.	79µM	79µM	.
COc1cccc(CC(=O)N2CCC(CC3CC3)(NS(C)(=O)=O)CC2)c1	.	-	-	.
O=C(NC1CC1)c1ccc(Cn2ccn3nc4c(c3c2=O)CCCC4)cc1	-	?	?	-
COc1ccc(Cc2nc3nccc(-c4ccc(OC)c(OC)c4)n3n2)cc1	-	?	14µM	-
O=C(C[C@@H]1CCNC[C@@H]1Cc1cc(COc2ccccc2)on1)N1CCN(c2ccc(F)cc2)CC1	-	22.4µM	25.1µM	-
CCCCc1cc(C[C@H]2CNCC[C@H]2CC(=O)Nc2nccs2)no1	-	?	?	63.1µM
O=[S+]([O-])(c1cccc(C(F)(F)F)c1)N1CCN(Cc2ccccc2-c2cccnc2)CC1	.	?	35µM	.
CC(C)CCN1C(=O)CC[C@]2(C(=O)N3CCC(N4CCCCC4)CC3)CCCC[C@@H]12	-	?	-	-
COc1ccc(-c2noc(-c3cccn3CC(=O)NCCC3=CCCCC3)n2)cc1F	-	-	-	-
O=C1CC2(CCN([S+](=O)([O-])c3cccc(C(F)(F)F)c3)CC2)Oc2cc(Cl)ccc21	-	32µM	?	-
